# tim23-1 inh – growth inhibitors of tim23-1 mutant yeast; AID 463212; S. cerevisiae tim23-1 growth, BacTiter-Glo luminescence, 24 h; 330,000 tested, 1.3% active; inhibition, % at 20 µM;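 active means growth inhibition of the mutant yeast at or above 50%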;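 further: temperature-sensitive mutant grown at 25 °C; plate controls were DMSO-treated mutant yeast for no effect and medium wells lacking yeast for full effect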
# SKKanGAS inh – SKKanGAS growth inhibition. inhibition, % at 7.5 µM. 300,000 tested, 1.3% active. S. pyogenes SKKanGAS, kanamycin growth, BacTiter-Glo, 6 h. AID 1662;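 active means mean replicate score, as percent of positive control median, at least 50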;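 further: strain carries kanamycin resistance gene driven by streptokinase promoter and grows in 40 µg/ml kanamycin; loss of luminescence reflects streptokinase promoter inhibition or plain growth inhibition; 0% = median of DMSO wells and 100% = positive control at its reference dose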
# TIM10 inh – TIM10 yeast growth inhibition; AID 463195; 330,000 tested, 1.4% active; S. cerevisiae TIM10 strain growth, BacTiter-Glo luminescence, 24 h; inhibition, % at 10 µM;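 active means inhibition of 40% or more at the single tested concentration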;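 further: wild-type TIM10 isogenic control strain grown at permissive 25 °C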
# ATG4B inhibitor – blocks human ATG4B protease cleavage of LC3 substrate; 340,000 tested, 0.51% active; inhibition, % at 8.33 µM; ATG4B cleavage of LC3-PLA2, NBD-HPC fluorescence, 1 h; Q9Y4P1; in the data active means inhibition above about 40%
# Target sequence (Q9Y4P1 whole entry, looked up): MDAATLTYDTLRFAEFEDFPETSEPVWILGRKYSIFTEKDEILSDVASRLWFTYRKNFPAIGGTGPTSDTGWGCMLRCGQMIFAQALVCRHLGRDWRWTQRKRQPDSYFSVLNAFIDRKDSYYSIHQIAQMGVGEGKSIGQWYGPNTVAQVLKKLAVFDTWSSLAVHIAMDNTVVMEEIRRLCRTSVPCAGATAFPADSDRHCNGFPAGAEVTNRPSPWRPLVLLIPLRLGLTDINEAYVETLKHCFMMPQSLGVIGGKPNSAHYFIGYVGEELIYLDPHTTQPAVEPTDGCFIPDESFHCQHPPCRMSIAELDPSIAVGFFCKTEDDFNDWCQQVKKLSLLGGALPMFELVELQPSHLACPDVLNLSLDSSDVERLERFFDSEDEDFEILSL
# PfHsp90 set2 – growth inhibition of yeast expressing Plasmodium Hsp90. S. cerevisiae expressing PfHsp90, BacTiter-Glo ATP, 48 h; yeast lacking PDR1 and PDR3 efflux regulators. 310,000 tested, 0.32% active. AID 504621. inhibition, % at 9.4 µM;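 active means every replicate shows inhibition above about 80%, whatever the replicate mean, limit read from the data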;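 further: 0% = DMSO neutral controls and 100% = 20 µM radicicol positive controls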
# tim10-1 inh – growth inhibitors of tim10-1 mutant yeast. S. cerevisiae tim10-1 ts strain growth, BacTiter-Glo, 24 h. inhibition, % at 20 µM. 330,000 tested, 2.2% active;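 active means inhibition of at least 40%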;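 further: mutant grown at 25 °C; 0% = DMSO wells with yeast and 100% = wells holding no yeast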
# TIM10 conf – TIM10 yeast growth inhibition, confirmed | shares compounds with TIM10 inh | S. cerevisiae tim10 strain growth, BacTiter-Glo luminescence, 24 h | inhibition, % at 10 µM | 4,600 tested, 63% active;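 active means inhibition of yeast growth at or above a set limit in either of two replicates at 10 µM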;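 further: this counterscreen used the strain with wild-type TIM10; 0% = yeast with DMSO and 100% = medium wells lacking yeast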
# Active calls of the source: *; nt = no result given. This is a sample that favours compounds with a hit; in the whole collection about 4.7% have one here.
SMILES,tim23-1 inh,SKKanGAS inh,TIM10 inh,ATG4B inhibitor,PfHsp90 set2,tim10-1 inh,TIM10 conf
O=C(O)c1cc(-c2ccccc2)nc2nc(N3CCCCC3)sc12,7,21,7,nt,nt,6,nt
CC(=O)OCCNc1cc(SCc2ccco2)c2nonc2c1[N+](=O)[O-],nt,1,nt,-4,9,nt,nt
COc1ccc(-c2nn(-c3ccccc3)cc2/C=N/NC(=S)NC(C)C)cc1OC,43,18,48*,15,-156,36,49*
COc1ccccc1NC(=O)CSc1nnc(Cc2cc(=O)[nH]c(=O)[nH]2)n1-c1ccccc1,14,1,4,-7,nt,3,nt
Nc1ccc(C(=O)OCc2nc3c(ccc4ccccc43)[nH]2)cc1,35,-6,48*,-16,-15,30,-3
CC1CCCCC1NC(=O)CCS(=O)(=O)c1ccc(Cl)cc1 (stereo unspecified),15,nt,4,7,-15,19,nt
N#CC(c1nc2ccccc2nc1N1CCCC1)S(=O)(=O)c1ccccc1 (stereo unspecified),28,16,41*,2,-24,38,17
CC(C)(C)c1ccc(OCC(=O)NNC(=S)NC(=O)c2ccccc2[N+](=O)[O-])c(Br)c1,45,100*,49*,12,-16,36,44*
Cc1ccc(NS(=O)(=O)c2ccccc2)c(NS(=O)(=O)c2ccccc2)c1,nt,nt,nt,4,9,nt,nt
O=C(NC12CC3CC(CC(C3)C1)C2)OCCNC1CCCCC1,-20,-5,2,-10,-4,-16,nt
CC(=O)C1=C(C)NC(SCC(=O)c2cc(Cl)ccc2Cl)=C(C#N)C1c1ccco1 (stereo unspecified),32,39,20,3,-7,39,nt
CCCCN(CCCC)C(=S)NC(=O)c1ccccc1Cl,44,-7,48*,-2,2,39,-16
O=C(Cn1cc(/C=C\[N+](=O)[O-])c2ccccc21)Nc1ccccc1,38,0,43*,-5,4,38,55*
CCOc1cc(/C=C2/C(=O)ON=C2C)ccc1OCc1ccc(F)cc1,46,-12,43*,-2,-42,40,25
O=C(O)c1nnn(-c2cc(C(F)(F)F)cc(C(F)(F)F)c2)c1-c1ccccc1,5,-5,41*,4,-4,0,12
COc1c2c(nc3occc13)C(CC=C(C)C)(OC)C(OC(C)=O)CC2 (stereo unspecified),36,2,46*,-14,-6,35,-17
COCCn1c(COc2ccc(OC)cc2)nc2ccccc21,10,0,-14,-2,4,1,nt
CC1CCCCN1S(=O)(=O)c1ccc(C(=O)N(CCCN(C)C)c2nc3ccc(Br)cc3s2)cc1 (stereo unspecified),11,15,40,-1,-1,16,23
Cc1cc(Nc2cccc(Cl)c2)nc(-c2ccccc2O)n1,19,6,42*,-4,-44,18,41*
CC1Cc2ccccc2N1C(=O)CSc1nnc(NC(=O)Cc2cccs2)s1 (stereo unspecified),-4,5,-13,-2,nt,3,nt
CC1CCN(C(=O)COC(=O)c2ccc([N+](=O)[O-])o2)CC1,20,nt,0,-13,13,18,nt
COC(=O)c1cc(S(=O)(=O)Nc2cccc(C)c2C)cn1C,2,0,84*,4,7,2,3
COc1ccc(NC(=O)CSc2nccn2-c2cccc(OC)c2)cc1,37,-12,10,-11,5,23,nt
CCOc1ccc2nc(NC(=O)CCn3cccc3)sc2c1,36,3,9,-7,-8,26,nt
O=C(Nc1nc2ccccc2s1)C1CC(=O)N(c2ccc(Cl)cc2)C1 (stereo unspecified),43,24,48*,-20,-9,27,-22
O=C(CCc1ccccc1)Nc1ncn[nH]1,13,-5,0,4,18,3,nt
O=Cc1ccccc1Oc1ccccc1,5,-4,7,-2,-9,5,nt
C=CCNC(=S)N/N=C(\C)c1cccc(OC)c1,44,0,41*,-2,-10,27,20
CS(=O)(=O)Nc1ccc(C(=O)Nc2ccccc2Cl)cc1,4,-21,12,-9,-27,7,nt
